Data from PubChem BioAssay AID720555 (National Center for Advancing Translational Sciences (NCATS), 2013).
Records with an inconclusive call do not appear. Activity calls are given as the source filed them. Calls come from the whole dose curve; as a rule, active = well fitted inhibition curve with a large enough effect; inconclusive = small, poorly fitted or top-dose-only effect; inactive = no such curve, though single readings can be large or run the other way.

Molecular target: RecQ-like DNA helicase BLM (Homo sapiens) (UniProt P54132)
Sequence (P54132 whole entry, looked up): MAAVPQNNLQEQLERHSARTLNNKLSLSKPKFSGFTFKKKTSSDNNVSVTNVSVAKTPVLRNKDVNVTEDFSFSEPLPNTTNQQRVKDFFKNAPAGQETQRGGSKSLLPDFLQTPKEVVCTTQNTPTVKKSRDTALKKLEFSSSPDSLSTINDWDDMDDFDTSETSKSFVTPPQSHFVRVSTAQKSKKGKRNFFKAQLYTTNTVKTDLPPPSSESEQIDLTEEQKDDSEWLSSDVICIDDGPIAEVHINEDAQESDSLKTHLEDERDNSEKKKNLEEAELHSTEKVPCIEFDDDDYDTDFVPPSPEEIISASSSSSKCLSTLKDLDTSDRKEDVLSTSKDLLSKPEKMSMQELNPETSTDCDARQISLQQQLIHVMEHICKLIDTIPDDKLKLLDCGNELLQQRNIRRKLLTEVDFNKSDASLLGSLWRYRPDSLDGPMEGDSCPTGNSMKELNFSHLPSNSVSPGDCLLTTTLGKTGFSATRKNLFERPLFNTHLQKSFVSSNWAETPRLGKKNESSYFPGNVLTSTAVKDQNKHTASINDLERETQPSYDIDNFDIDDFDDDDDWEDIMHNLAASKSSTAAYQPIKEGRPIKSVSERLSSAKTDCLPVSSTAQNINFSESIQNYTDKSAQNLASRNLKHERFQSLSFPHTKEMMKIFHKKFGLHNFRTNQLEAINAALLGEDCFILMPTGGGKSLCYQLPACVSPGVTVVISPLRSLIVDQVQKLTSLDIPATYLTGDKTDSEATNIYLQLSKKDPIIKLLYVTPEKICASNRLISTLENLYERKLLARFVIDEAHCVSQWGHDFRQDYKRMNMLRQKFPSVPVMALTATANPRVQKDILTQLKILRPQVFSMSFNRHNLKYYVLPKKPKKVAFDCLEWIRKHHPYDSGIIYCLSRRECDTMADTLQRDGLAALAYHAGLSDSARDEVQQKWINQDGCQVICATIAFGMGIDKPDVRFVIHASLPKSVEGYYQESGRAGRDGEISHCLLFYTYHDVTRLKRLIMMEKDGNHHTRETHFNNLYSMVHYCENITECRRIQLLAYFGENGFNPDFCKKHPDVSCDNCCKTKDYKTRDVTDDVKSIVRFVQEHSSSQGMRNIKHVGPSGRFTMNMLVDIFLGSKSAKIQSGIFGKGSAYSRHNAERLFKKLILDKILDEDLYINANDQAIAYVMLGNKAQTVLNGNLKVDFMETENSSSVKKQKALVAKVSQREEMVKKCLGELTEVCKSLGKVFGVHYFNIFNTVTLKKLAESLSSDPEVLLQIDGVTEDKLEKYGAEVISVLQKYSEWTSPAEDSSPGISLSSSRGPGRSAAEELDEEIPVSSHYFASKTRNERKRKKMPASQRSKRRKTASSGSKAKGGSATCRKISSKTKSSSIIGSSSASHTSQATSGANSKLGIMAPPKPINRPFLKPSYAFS
Assay: qHTS for Inhibitors of Bloom's syndrome helicase (BLM): Helicase DNA unwinding fluorescent orthogonal confirmatory assay for SAR
Conditions: fluorescence, orthogonal confirmation; series mostly up to 55.6 µM
Summary of the method: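 Purified BLM unwound a fluorescently labelled DNA substrate at room temperature in pH 7.5 Tris buffer with 2mM ATP and 2mM MgCl2. Products were resolved on native 15% gels. Loss of single-stranded product band, normalised to no-inhibitor and no-enzyme controls, indicates inhibition.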

Question: With `O=C(Nc1ccc(-c2nc3ccccc3[nH]2)cc1)Nc1ccc2c(c1)CCCO2` as the compound, how does the Potency read?
Answer: inactive

Question: `Cc1cc(NC(=O)Nc2nnc(-c3ccncc3)s2)ccc1Cl` was tested. Which Potency did it give?
Answer: 7.94 µM (active)

Question: For `O=C(Nc1cc(C(F)(F)F)cc(C(F)(F)F)c1)Nc1nnc(-c2ccncc2)s1`, which Potency is on record?
Answer: 12.6 µM (active)

Question: `O=C(Cc1nnc(-c2ccncc2)s1)Nc1ccc(F)c(C(F)(F)F)c1` was tested. Which Potency did it give?
Answer: inactive

Question: `Cc1cc(NC(=O)Nc2nnc(-c3ccncc3)s2)ccc1F` was tested. Which Potency did it give?
Answer: 15.8 µM (active)

Question: For `O=C(Nc1ccc2ccccc2c1)Nc1nnc(C2CCCCC2)s1`, which Potency is on record?
Answer: inactive

Question: For `N/C(=N\c1nnc(-c2ccncc2)s1)Nc1ccc(F)c(C(F)(F)F)c1`, which Potency is on record?
Answer: 35.5 µM (active)

Question: With `O=C(Nc1nnc(-c2ccncc2)s1)Nc1ccc(Cl)cc1Cl` as the compound, how does the Potency read?
Answer: 31.6 µM (active)

Question: `O=C(Nc1ccc(-n2ccnc2)c(F)c1)Nc1nnc(-c2ccncc2)s1` was tested. Which Potency did it give?
Answer: 10 µM (active)

Question: How did the Potency turn out when `O=C(Nc1ccc(-c2nc3ccccc3[nH]2)cc1)Nc1ccc2c(c1)OCCO2` was run?
Answer: inactive

Question: For `CN(C(=O)Nc1ccc2ccccc2c1)c1nnc(-c2ccncc2)s1`, which Potency is on record?
Answer: inactive

Question: How did the Potency turn out when `CC(C)(C)c1ccc(-c2nnc(NC(=O)Nc3ccc4ccccc4c3)s2)cc1` was run?
Answer: inactive

Question: With `N#Cc1cccc(NC(=O)Nc2nnc(-c3ccncc3)s2)c1` as the compound, how does the Potency read?
Answer: 8.91 µM (active)

Question: With `O=C(Nc1ccc(Cl)nc1)Nc1nnc(-c2ccncc2)s1` as the compound, how does the Potency read?
Answer: 6.31 µM (active)

Question: `O=C(Nc1ccc(Br)c(Br)c1)Nc1nnc(-c2cccnc2)s1` was tested. Which Potency did it give?
Answer: 3.55 µM (active)

Question: `O=C(Nc1ccc(N2CCOCC2)c(F)c1)Nc1nnc(-c2ccncc2)s1` was tested. Which Potency did it give?
Answer: inactive

Question: With `O=C(Nc1ccccc1)Nc1nnc(-c2ccncc2)s1` as the compound, how does the Potency read?
Answer: inactive

Question: Which Potency does the source give for `O=C(Nc1ccc2ccccc2c1)Nc1nnc(-c2ccc(F)cc2)s1` here?
Answer: inactive

Question: For `N#Cc1cc(NC(=O)Nc2nnc(-c3ccncc3)s2)ccc1F`, which Potency is on record?
Answer: 1.41 µM (active)

Question: How did the Potency turn out when `O=C(Nc1ccc(Cl)c(Cl)c1)Nc1nc(-c2ccncc2)cs1` was run?
Answer: 28.2 µM (active)

Question: Which Potency does the source give for `O=C(Nc1ccc2ccccc2c1)Nc1nnc(Br)s1` here?
Answer: inactive

Question: How did the Potency turn out when `O=C(Nc1ccc(Cl)c(C(F)(F)F)c1)Nc1nnc(-c2cccnc2)s1` was run?
Answer: 3.16 µM (active)

Question: With `O=S(=O)(Cc1ccc(Cl)c(Cl)c1)Nc1nnc(-c2ccncc2)s1` as the compound, how does the Potency read?
Answer: inactive

Question: `O=C(Nc1ccc(Br)cc1)Nc1nnc(-c2ccncc2)s1` was tested. Which Potency did it give?
Answer: 12.6 µM (active)

Question: Which Potency does the source give for `N#Cc1cc(NC(=O)Nc2nnc(-c3ccncc3)s2)ccc1Cl` here?
Answer: 0.398 µM (active)

Question: For `O=C(Nc1ccc2ccccc2c1)Nc1cccc(-c2ccncc2)n1`, which Potency is on record?
Answer: 8.91 µM (active)

Question: For `O=C(Nc1ccc(Cl)c(Cl)c1)Nc1ncc(-c2ccncc2)s1`, which Potency is on record?
Answer: inactive

Question: For `N#Cc1cc(NC(=O)Nc2cccc(-c3ccncc3)n2)ccc1Cl`, which Potency is on record?
Answer: 0.631 µM (active)

Question: For `O=C(Nc1ccc(F)c(C(F)(F)F)c1)Nc1nnc(C2CCCCC2)s1`, which Potency is on record?
Answer: inactive

Question: `O=C(Nc1ccc2ccccc2c1)Nc1nnc(-c2ccccc2)s1` was tested. Which Potency did it give?
Answer: inactive

Question: With `N#Cc1ccc(NC(=O)Nc2nnc(-c3ccncc3)s2)c(Cl)c1` as the compound, how does the Potency read?
Answer: 11.2 µM (active)

Question: For `Cc1cc(NC(=O)Nc2nnc(-c3ccncc3)s2)ccc1-c1cn[nH]c1`, which Potency is on record?
Answer: 11.2 µM (active)

Question: For `O=C(Nc1ccc(Br)c(Br)c1)Nc1nnc(-c2ccncc2)s1`, which Potency is on record?
Answer: 5.01 µM (active)

Question: How did the Potency turn out when `O=C(Nc1ccc(F)nc1)Nc1nnc(-c2ccncc2)s1` was run?
Answer: 22.4 µM (active)

Question: For `O=c1c(Nc2ccc(Br)c(Br)c2)c(Nc2nnc(-c3ccncc3)s2)c1=O`, which Potency is on record?
Answer: 6.31 µM (active)
